Measurements: PubChem BioAssay (NCATS)
A number with no mark means an inactive call. Results filed as inconclusive are left out. Activity calls are given as the source filed them. Unless noted, calls follow the shape of the dose curve; as a rule, active = well fitted curve in the direction sought with a large enough effect; inconclusive = small, poorly fitted or top-dose-only effect, or another doubt; inactive = no such curve, though single readings can be large; an effect the other way counts as inactive or inconclusive.

Columns and labels:
[1] = target: Lysosomal acid glucosylceramidase (Homo sapiens) (UniProt P04062); assay: Glucocerebrosidase-p2 (AID 348; in the data active = potency below about 10 µM; also: potency is read from the fitted curve at half-maximal effect); settings: purified GBA, blue fluorogenic substrate, 40 min
Chain of Lysosomal acid glucosylceramidase (Homo sapiens) (P04062 whole entry, looked up): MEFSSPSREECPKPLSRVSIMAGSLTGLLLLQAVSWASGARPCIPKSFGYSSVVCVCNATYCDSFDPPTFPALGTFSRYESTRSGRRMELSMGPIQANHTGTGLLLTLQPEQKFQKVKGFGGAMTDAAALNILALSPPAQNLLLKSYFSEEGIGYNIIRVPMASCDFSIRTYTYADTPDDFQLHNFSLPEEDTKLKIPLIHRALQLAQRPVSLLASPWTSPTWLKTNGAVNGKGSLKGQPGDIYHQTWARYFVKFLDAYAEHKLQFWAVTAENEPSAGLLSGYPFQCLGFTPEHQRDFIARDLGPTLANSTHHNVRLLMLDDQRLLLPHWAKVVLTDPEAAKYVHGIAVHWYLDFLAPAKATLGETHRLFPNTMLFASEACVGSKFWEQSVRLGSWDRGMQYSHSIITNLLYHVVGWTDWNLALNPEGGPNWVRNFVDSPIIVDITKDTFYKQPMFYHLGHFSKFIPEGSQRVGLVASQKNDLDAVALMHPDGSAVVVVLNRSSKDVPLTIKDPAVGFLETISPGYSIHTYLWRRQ
Summary of the method: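 Normal human glucocerebrosidase (0.2 nM) with blue fluorogenic substrate (80 uM final) in citrate/phosphate pH 5.9 with 10mM sodium taurocholate, 0.01% tween-20; 40 min RT, NaOH/glycine stop; fluorescence Ex 365/Em 440; AC50 from a titration from 0.6 nM upwards.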

[2] = AP1 Signaling Pathway (AID 357; active = well fitted curve in either direction with a large enough effect, not every such curve was filed as active;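 also: ME-180 reporter cells stimulated with EGF at its EC50 level; % is scaled to controls: 0 for no effect and ±100 for the full control effect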); settings: ME-180 AP-1-bla reporter, EGF-induced, beta-lactamase ratio, 5 h; at 7.69 µM (top of the series) unless noted
Summary of the method: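 A ratiometric CCF4 readout (405 nm excitation; 460 and 530 nm emission) quantified AP-1-driven beta-lactamase in ME-180 cells after 5 h with compound and EC50 EGF; AC50 values were derived for activators and inhibitors.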

[3] = target: Cytochrome P450 1A2 (Homo sapiens) (UniProt P05177); assay: p450-cyp1a2 (AID 410; calls by dose curve; also: potency is read from the fitted curve at half-maximal effect;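 as to activity change, negative = inhibition: -100% = full effect of reference inhibitor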); settings: recombinant CYP1A2, luciferin-ME demethylation, luminescence; series mostly up to 57 µM
Chain of Cytochrome P450 1A2 (Homo sapiens) (P05177 whole entry, looked up): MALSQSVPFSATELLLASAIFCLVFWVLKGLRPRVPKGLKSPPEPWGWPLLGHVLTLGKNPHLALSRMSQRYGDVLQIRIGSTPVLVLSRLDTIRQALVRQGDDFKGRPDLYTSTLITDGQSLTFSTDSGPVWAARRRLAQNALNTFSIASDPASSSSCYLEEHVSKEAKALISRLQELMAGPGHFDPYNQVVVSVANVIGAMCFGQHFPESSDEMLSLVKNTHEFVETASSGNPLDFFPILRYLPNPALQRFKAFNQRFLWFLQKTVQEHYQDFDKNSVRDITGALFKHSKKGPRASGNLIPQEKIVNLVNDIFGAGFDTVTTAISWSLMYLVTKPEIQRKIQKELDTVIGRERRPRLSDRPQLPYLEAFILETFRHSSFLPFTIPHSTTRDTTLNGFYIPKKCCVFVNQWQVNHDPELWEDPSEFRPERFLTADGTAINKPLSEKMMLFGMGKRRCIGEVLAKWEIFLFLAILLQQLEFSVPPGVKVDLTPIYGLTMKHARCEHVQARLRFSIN
Summary of the method: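 Luminescent demethylation readout: Luciferin-ME (100uM, equal to Km) turned over by 20nM CYP1A2 for 60 min at room temperature after NADPH regeneration addition, following 10 min compound preincubation. Normalization used 57 uM furafylline as full inhibition.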

[4] = NFAT Signaling Pathway (AID 444; active = well fitted curve in either direction with a large enough effect, not every such curve was filed as active;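 also: carbachol stimulus at about its EC50 of 1 µM final; % is scaled to controls: 0 for no effect and ±100 for the full control effect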); settings: Jurkat NFAT-bla M1, carbachol, beta-lactamase ratio, 5 h; at 7.69 µM (top of the series) unless noted
Summary of the method: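 Jurkat cells carrying an NFAT-driven β-lactamase reporter and co-transfected muscarinic M1 receptor were treated with compound plus carbachol (1 uM final, an EC50 level) for 5 h at 37 °C. CCF4 loading followed for 1 h at RT; 460/530 nm ratio gave %activity.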

[5] = Stat Signaling Pathway (AID 446; active = well fitted curve in either direction with a large enough effect, not every such curve was filed as active;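 also: ME-180 cervical cancer cells given 40 pM IL-6 alongside compound; SIE-controlled beta-lactamase reporter measured as 460/530 nm FRET emission ratio; % is scaled to controls: 0 for no effect and ±100 for the full control effect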); settings: ME-180 (cervical carcinoma) SIE beta-lactamase reporter, IL-6 stimulated, 5 h; at 7.69 µM (top of the series) unless noted
Summary of the method: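 Normalization used AC90 stimulation (300 pM IL-6) and AC90 inhibition (125 nM pan-JAK inhibitor at 40 pM IL-6). The underlying signal is SIE-driven beta-lactamase in ME-180 cells after 5 h IL-6 exposure with compound.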

[6] = target: Glucocorticoid receptor (Homo sapiens) (UniProt P04150); assay: GR-GFP Redistribution (AID 450;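 active = compounds whose dose series gives a full or clear partial fitted curve of increased nuclear translocation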; also: potency is read from the fitted curve at half-maximal effect); settings: U2OS GR-GFP nuclear translocation, laser cytometry, 2 h
Chain of Glucocorticoid receptor (Homo sapiens) (P04150 whole entry, looked up, the tested form may be a part): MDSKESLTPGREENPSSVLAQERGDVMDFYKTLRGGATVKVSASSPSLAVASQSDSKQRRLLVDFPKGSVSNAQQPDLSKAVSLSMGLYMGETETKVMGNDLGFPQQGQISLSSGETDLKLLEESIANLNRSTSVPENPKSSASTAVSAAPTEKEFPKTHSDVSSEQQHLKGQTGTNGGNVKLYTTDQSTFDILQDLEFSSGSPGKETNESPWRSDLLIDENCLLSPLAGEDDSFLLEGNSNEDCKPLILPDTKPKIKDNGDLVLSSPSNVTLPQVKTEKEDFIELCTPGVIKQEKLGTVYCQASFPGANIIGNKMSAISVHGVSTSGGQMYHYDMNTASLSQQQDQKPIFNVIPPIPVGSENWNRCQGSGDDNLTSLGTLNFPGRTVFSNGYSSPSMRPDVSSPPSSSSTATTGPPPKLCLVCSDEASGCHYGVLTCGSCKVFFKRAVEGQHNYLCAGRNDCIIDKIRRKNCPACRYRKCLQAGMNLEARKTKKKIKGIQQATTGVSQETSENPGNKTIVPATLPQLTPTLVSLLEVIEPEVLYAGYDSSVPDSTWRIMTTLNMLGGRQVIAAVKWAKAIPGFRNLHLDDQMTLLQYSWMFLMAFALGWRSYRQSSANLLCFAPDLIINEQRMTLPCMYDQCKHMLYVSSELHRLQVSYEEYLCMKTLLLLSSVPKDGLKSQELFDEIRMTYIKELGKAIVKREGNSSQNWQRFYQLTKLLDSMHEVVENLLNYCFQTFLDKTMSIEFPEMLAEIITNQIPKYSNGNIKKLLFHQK

[7] = target: Glucocorticoid receptor (Homo sapiens) (UniProt P04150); assay: GR-EFC Redistribution (AID 451; calls by dose curve; also: potency is read from the fitted curve at half-maximal effect); settings: CHO-K1 GR-EFC translocation, beta-gal luminescence, 2 h
Summary of the method: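 CHO-K1 cells stably expressing nuclear-localized β-gal enzyme acceptor and GR fused C-terminally to the enzyme donor fragment; ligand-driven nuclear translocation restores β-gal by complementation. Compounds titrated up to 46 uM final, 2 h at 37 °C; luminescence read.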

[8] = target: Mitogen-activated protein kinase 10 (Mus musculus) (UniProt Q61831); assay: JNK3 AlphaScreen Assay (AID 530; active = well fitted curve in either direction with a large enough effect, not every such curve was filed as active;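 also: kinase came from lysate of stimulated human HepG2 cells; signal reports phosphorylation of biotinylated GST-cJun 1-79 at Ser73 with 10 µM ATP; % is scaled to controls: 0 for no effect and ±100 for the full control effect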); settings: JNK3 lysate, c-Jun phosphorylation; series mostly up to 57.1 µM
Summary of the method: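 Phosphorylation of biotinylated GST-cJun(1-79) at Ser73 is measured by AlphaScreen proximity luminescence. Enzyme is JNK3 in HepG2 lysates activated with interleukin-1beta and tumor necrosis factor alpha; ATP is 10 uM final.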

[9] = target: 3',5'-cyclic-AMP phosphodiesterase 4B (Homo sapiens) (UniProt Q07343); assay: qHTS Assay for Inhibitors of PDE-IV (AID 607; active = well fitted activation curve with a large enough effect in the main read-out, with a control signal flat, not every such curve was filed as active; also: % of control where 0% means no effect); settings: HEK293 ACTOne CNG channel cells, membrane potential fluorescence; series mostly up to 22.9 µM
Chain of 3',5'-cyclic-AMP phosphodiesterase 4B (Homo sapiens) (Q07343 whole entry, looked up): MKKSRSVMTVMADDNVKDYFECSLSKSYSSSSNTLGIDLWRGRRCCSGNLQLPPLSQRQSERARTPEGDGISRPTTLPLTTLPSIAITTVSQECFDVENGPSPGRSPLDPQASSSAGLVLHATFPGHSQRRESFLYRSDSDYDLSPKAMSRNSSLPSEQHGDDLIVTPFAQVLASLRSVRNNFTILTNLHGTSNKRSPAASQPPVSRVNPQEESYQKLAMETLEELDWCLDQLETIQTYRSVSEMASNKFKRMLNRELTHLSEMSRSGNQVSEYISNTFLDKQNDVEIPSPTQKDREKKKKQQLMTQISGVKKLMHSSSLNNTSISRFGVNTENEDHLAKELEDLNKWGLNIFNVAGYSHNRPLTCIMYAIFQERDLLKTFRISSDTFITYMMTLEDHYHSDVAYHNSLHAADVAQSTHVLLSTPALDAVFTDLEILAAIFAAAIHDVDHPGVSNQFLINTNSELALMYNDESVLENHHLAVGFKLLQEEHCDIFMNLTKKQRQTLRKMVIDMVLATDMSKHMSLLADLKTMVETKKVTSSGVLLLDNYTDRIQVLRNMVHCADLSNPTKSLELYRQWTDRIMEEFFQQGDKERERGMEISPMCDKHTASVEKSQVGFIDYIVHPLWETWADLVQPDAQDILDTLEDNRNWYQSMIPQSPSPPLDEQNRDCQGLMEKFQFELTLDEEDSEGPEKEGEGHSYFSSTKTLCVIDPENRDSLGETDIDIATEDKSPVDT
Summary of the method: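 HEK293 ACTOne cells with CNG channel (1000/well), endogenous PDE4; membrane potential dye, compounds up to 22.9 uM final. Fluorescence Ex 535/Em 590; RO 20-1724 (100 uM final) as reference.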

[10] = target: Cytochrome P450 3A4 (Homo sapiens) (UniProt P08684); assay: qHTS Assay for Inhibitors and Substrates of Cytochrome P450 3A4 (AID 884); settings: recombinant CYP3A4, Luciferin-PPXE luminescence; series mostly up to 57.1 µM; also: potency is read from the fitted curve at half-maximal effect; nearly all actives have a fitted effect of over 50% in size
Chain of Cytochrome P450 3A4 (Homo sapiens) (P08684 whole entry, looked up): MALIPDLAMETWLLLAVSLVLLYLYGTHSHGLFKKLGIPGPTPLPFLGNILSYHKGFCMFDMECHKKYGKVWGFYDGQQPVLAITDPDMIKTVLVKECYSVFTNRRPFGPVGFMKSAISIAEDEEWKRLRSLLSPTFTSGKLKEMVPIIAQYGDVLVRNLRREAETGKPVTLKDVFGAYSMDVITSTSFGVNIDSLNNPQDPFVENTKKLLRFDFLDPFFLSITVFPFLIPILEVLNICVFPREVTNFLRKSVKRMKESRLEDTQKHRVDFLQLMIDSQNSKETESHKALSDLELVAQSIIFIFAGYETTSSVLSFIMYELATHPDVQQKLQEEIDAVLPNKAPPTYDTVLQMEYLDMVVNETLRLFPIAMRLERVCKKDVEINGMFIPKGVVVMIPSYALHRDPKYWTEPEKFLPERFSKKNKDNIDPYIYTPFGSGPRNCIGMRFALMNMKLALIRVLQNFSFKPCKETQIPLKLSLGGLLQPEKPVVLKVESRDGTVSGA
Summary of the method: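 Luminescent readout of luciferin produced by CYP3A4 (20 nM) dealkylation of Luciferin-PPXE, 25 uM (its KM). NADPH-driven reaction ran 60 min at RT after 10 min compound preincubation; data scaled to 57 uM ketoconazole as 100% inhibition.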

[11] = target: Cytochrome P450 3A4 (Homo sapiens) (UniProt P08684); assay: qHTS Assay for Activators of Cytochrome P450 3A4 (AID 885); settings: recombinant CYP3A4, Luciferin-PPXE luminescence, 60 min; series mostly up to 57.1 µM; also: nearly all actives have a fitted effect of over 65% in size
Summary of the method: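 Human CYP3A4 dealkylates Luciferin-PPXE to luciferin, which luciferase detection converts to light. Substrate was at its KM (25uM), buffer 200mM KPO4, reaction 60 min at RT.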

[12] = target: Dual specificity protein kinase CLK4 (Homo sapiens) (UniProt Q9HAZ1); assay: qHTS Assay for Inhibitors of CDC-like Kinase 4 (Kinase-Glo Assay) (AID 1770); settings: recombinant Clk4, Kinase-Glo ATP depletion luminescence; series mostly up to 66.7 µM; also: nearly all actives have a fitted effect of over 65% in size; also: potency is read from the fitted curve at half-maximal effect
Chain of Dual specificity protein kinase CLK4 (Homo sapiens) (Q9HAZ1 whole entry, looked up): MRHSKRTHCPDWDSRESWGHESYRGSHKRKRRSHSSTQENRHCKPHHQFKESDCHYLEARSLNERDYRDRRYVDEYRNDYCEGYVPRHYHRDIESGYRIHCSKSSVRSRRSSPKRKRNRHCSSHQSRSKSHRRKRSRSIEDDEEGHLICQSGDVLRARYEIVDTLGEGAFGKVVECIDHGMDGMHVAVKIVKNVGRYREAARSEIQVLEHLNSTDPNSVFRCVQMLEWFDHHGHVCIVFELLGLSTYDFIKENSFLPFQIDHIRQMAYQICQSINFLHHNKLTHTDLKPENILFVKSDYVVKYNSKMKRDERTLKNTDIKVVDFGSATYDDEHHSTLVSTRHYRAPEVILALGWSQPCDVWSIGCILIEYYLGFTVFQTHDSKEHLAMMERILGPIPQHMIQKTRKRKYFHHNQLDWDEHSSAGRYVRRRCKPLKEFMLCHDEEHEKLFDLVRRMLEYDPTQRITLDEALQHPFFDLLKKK
Summary of the method: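 Substrate mix (RS peptide 100 uM, ATP 1 uM) dispensed, compound pinned in, then Clk4 added to 25 nM final. Incubated 4.5 h at RT; Kinase-Glo reagent added, luminescence read after 5 min.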

[13] = target: Dual specificity protein kinase CLK4 (Homo sapiens) (UniProt Q9HAZ1); assay: qHTS Assay for Inhibitors of CDC-like Kinase 4 (ADP-Glo Assay) (AID 1771); settings: recombinant CLK4, ADP-Glo luminescence; series mostly up to 80 µM; also: nearly all actives have a fitted effect of over 70% in size; also: potency is read from the fitted curve at half-maximal effect
Summary of the method: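 ADP production was read by ADP-Glo luminescence after residual ATP depletion, following 1 h room-temperature reaction of 25 nM Clk4, 1 uM ATP and 100 uM RS peptide with MgCl2, EGTA, DTT and Triton X-100.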

[14] = target: Dual specificity protein kinase CLK4 (Homo sapiens) (UniProt Q9HAZ1); assay: qHTS Assay for Inhibitors of CDC-like Kinase 4 (ADP-FP Assay) (AID 1795); settings: Transcreener ADP fluorescence polarization; series mostly up to 50 µM; also: nearly all actives have a fitted effect of over 60% in size; also: potency is read from the fitted curve at half-maximal effect
Summary of the method: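 Clk4 6.25 nM; RS peptide 100 uM; ATP 1 uM; 25 mM Tris pH 7.5, 10 mM MgCl2; 1 h reaction. ADP detected via antibody/orange tracer FP displacement; TG003 positive control.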

[15] = target: Ubiquitin carboxyl-terminal hydrolase 1 (Homo sapiens) (UniProt O94782); assay: Inhibitors of USP1/UAF1: Pilot qHTS (AID 504865); settings: purified USP1/UAF1, Ub-rhodamine cleavage fluorescence; series mostly up to 54.9 µM;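 also: rhodamine fluorescence freed from ubiquitin-rhodamine substrate followed over time; top concentration of the series differs between compounds; % is scaled to controls: 0 for no effect and ±100 for the full control effect; nearly all actives have a fitted effect of over 35% in size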
Chain of Ubiquitin carboxyl-terminal hydrolase 1 (Homo sapiens) (O94782 whole entry, looked up): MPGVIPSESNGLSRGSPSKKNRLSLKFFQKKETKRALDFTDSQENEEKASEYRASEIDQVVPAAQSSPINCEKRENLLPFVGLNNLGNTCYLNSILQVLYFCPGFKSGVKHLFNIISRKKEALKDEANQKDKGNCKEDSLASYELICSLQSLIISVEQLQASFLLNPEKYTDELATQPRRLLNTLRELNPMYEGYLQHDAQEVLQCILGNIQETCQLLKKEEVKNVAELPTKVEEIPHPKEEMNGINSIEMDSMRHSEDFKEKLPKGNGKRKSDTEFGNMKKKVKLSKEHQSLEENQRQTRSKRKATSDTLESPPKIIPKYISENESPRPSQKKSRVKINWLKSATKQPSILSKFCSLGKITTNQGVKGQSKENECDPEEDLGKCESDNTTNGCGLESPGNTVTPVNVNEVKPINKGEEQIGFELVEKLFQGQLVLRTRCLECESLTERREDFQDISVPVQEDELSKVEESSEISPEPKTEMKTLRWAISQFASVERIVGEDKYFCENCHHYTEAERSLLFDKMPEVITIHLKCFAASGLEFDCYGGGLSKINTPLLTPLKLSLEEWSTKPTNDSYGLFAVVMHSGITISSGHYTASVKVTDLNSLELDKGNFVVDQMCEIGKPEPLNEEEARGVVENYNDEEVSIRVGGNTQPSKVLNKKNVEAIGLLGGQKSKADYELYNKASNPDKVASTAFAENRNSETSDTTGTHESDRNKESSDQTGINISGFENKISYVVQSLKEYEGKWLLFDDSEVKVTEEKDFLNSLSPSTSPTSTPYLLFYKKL
Summary of the method: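 In 50mM HEPES pH 7.8 containing 0.5mM EDTA, 1mM TCEP, 0.1 mg/ml BSA and 0.01% Tween-20, 1nM USP1/UAF1 is exposed to compound for 15 min, then Ub-Rho (150nM final) is added and fluorescence is read over time.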

[16] = Primary qHTS for small molecule stabilizers of the endoplasmic reticulum resident proteome: Secreted ER Calcium Modulated Protein (SERCaMP) assay (AID 1508630); settings: SH-SY5Y GLuc-SERCaMP (Gaussia luciferase released on ER calcium loss) secretion, thapsigargin, luminescence; series mostly up to 38.4 µM; also: % is scaled to controls: 0 for no effect and ±100 for the full control effect
Summary of the method: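 The SH-SY5Y reporter protocol was run at 3 concentrations up to 38.3 uM (primary) or 11 concentrations (follow-up): 16 h compound, 100 nM thapsigargin for 4 h, then extracellular luciferase luminescence.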

Structure (SMILES) | Potency [1] [µM] | activity change, negative = inhibition [2] [%] | Potency [3] | activity change, negative = inhibition [4] [%] | activity, negative = inhibition [5] [%] | Potency [6] [µM] | Potency [7] [µM] | Potency [8] | Potency [9] | Potency [10] | Potency [11] | Potency [12] | Potency [13] | Potency [14] | Potency [15] | outcome [16]
Cc1cccc(CNc2ncncc2-c2cccnc2)c1 | > 11.4 | 11.8 | 0.794 µM (active) | 12 | 10.4 | > 46 | > 46 | inactive | inactive | 0.631 µM (active) | inactive | inactive | inactive | inactive | inactive | inactive
CS(=O)(=O)Nc1cccc(-c2cc(NCc3cccs3)ncn2)c1 | > 11.4 | -14.7 | 6.31 µM (active) | -3.98 | -1.82 | > 46 | > 46 | inactive | inactive | – | inactive | 10 µM (active) | 12.6 µM (active) | 12.6 µM (active) | inactive | inactive
COc1ccc(-n2c(=O)c(-c3ccc(F)cc3)nc3cncnc32)cc1 | > 11.4 | 7.36 | inactive | -20 | 6.09 | > 9.22 | > 46 | inactive | inactive | – | – | inactive | inactive | inactive | inactive | inactive
COc1ccccc1CNc1ccnc(-c2cccc(C#N)c2)n1 | > 11.4 | -13.8 | 0.794 µM (active) | 8.07 | -11.8 | > 46 | > 46 | inactive | inactive | 3.98 µM (active) | inactive | 7.94 µM (active) | 7.94 µM (active) | 3.16 µM (active) | inactive | inactive
COc1ncc2nc(-c3ccc(F)cc3)c(=O)n(Cc3ccc(F)cc3)c2n1 | > 11.4 | 1.72 | 1.58 µM (active) | -1.74 | -13.2 | > 9.22 | > 46 | inactive | inactive | 3.16 µM (active) | inactive | inactive | inactive | inactive | inactive | inactive
COCCn1c(=O)c(-c2cc(F)cc(F)c2)nc2cnc(N(C)C)nc21 | > 11.4 | 3.27 | 5.01 µM (active) | -6.48 | -2 | > 9.22 | > 46 | inactive | inactive | – | – | inactive | inactive | inactive | inactive | inactive
c1ccc(CNc2ncncc2-c2cccnc2)cc1 | > 11.4 | 1.26 | 2.51 µM (active) | -2.51 | -3.91 | > 46 | > 46 | inactive | inactive | 1.26 µM (active) | inactive | inactive | inactive | inactive | inactive | inactive
NC(=O)c1ccccc1-c1nc(-n2ccnc2)c2ccccc2n1 | > 11.4 | 11.1 | 2.51 µM (active) | -3.23 | -1.41 | > 46 | > 46 | inactive | inactive | 3.98 µM (active) | inactive | inactive | inactive | inactive | inactive | inactive
COc1cccc(Cn2c(=O)c(CCc3ccccc3)nc3cncnc32)c1 | > 11.4 | -12.1 | 12.6 µM (active) | -7.87 | -9.09 | > 9.22 | > 46 | inactive | inactive | 2.51 µM (active) | inactive | inactive | inactive | inactive | inactive | inactive
COc1ccc(CNc2ccnc(-c3ccc(C(=O)N(C)C)cc3)n2)c(OC)c1 | > 11.4 | -20 | 12.6 µM (active) | -8.82 | -4.52 | > 46 | > 46 | inactive | inactive | 3.98 µM (active) | inactive | inactive | inactive | inactive | inactive | inactive
CC(=O)NCCNc1nc(-c2ccc(C(=O)N(C)C)cc2)nc2ccccc12 | > 11.4 | 3.64 | inactive | 9.74 | 11.4 | > 46 | > 46 | inactive | inactive | – | – | inactive | inactive | inactive | inactive | inactive
COc1ccc(CNc2cc(-c3cccnc3)ncn2)c(OC)c1 | > 11.4 | -14.6 | 1.26 µM (active) | 10.5 | 2.95 | > 46 | > 46 | inactive | inactive | 1.58 µM (active) | inactive | 8.91 µM (active) | 8.91 µM (active) | 10 µM (active) | inactive | inactive
